# This is one part of the list. The source made the active and inactive calls.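 Rule for the calls, unless noted: active = substances whose mean melting-temperature shift, as a percentage of the reference inhibitor's shift, reaches about 5.3% (limit read from the data); inactive = the rest.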
# Columns and labels:
# [1] = molecular target: Carboxy-terminal domain RNA polymerase II polypeptide A small phosphatase 1 (Homo sapiens) (UniProt Q9GZU7); assay: SCP1 melting temperature change from compounds – biophysical, differential scanning fluorimetry, orthogonal assay for Scp-1 inhibitor project, confirmation (AID 540329); settings: Recombinant SCP1, Sypro Orange thermal shift Tm; at 40 µM; stronger effect = higher value;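 note: 0% = Tm of DMSO wells and 100% = Tm with sodium orthovanadate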
# [2] = Brca1-Bard1 BiLC signal decrease – luminescence, single concentration, counter-screen for Mdm2/MdmX interaction inhibitor project, confirmation (AID 504668; call rule not given here); settings: Brca1/Bard1 bimolecular luciferase complementation counterscreen, at 8 µM, stronger effect = higher value
# [3] = molecular target: Tumor necrosis factor receptor superfamily member 10B (Homo sapiens) (UniProt O14763); assay: viability loss of caspase-8 NB7 cells with TRAIL – with/without TRAIL, luminescence panel, confirmation (AID 651596; in the data active = activity above about 50%); settings: NB7 neuroblastoma + caspase-8, TRAIL sensitization, NB7 Caspase-8, with TRAIL, mean of runs, at 10 µM, stronger effect = higher value
# [4] = as above; settings: NB7 neuroblastoma + caspase-8, without TRAIL, NB7 Caspase-8, without TRAIL, mean of runs, at 10 µM
# [5] = molecular target: Tumor necrosis factor receptor superfamily member 10B (Homo sapiens) (UniProt O14763); assay: compound enhancement of TRAIL-induced cell killing – NB7 cells plus caspase-8, luminescence, panel, dose response (AID 652002); settings: NB7 neuroblastoma +caspase-8, TRAIL sensitization, luminescence viability, NB7+Caspase-8, with TRAIL, run 1; at 12.5 µM (top of the series)
# [6] = molecular target: Tumor necrosis factor receptor superfamily member 10B (Homo sapiens) (UniProt O14763); assay: as above; settings: NB7 neuroblastoma +caspase-8, TRAIL sensitization, luminescence viability, NB7+Caspase-8, with TRAIL, run 2; at 12.5 µM (top of the series)
# [7] = as above; settings: NB7 neuroblastoma +caspase-8, no TRAIL, compound-alone cytotoxicity counter-screen, luminescence viability, NB7+Caspase-8, run 1; at 12.5 µM (top of the series) unless noted
# [8] = as above; settings: NB7 neuroblastoma +caspase-8, no TRAIL, compound-alone cytotoxicity counter-screen, luminescence viability, NB7+Caspase-8, run 2; at 12.5 µM (top of the series) unless noted
# Chain of Carboxy-terminal domain RNA polymerase II polypeptide A small phosphatase 1 (Homo sapiens) (Q9GZU7 76-261 limits assumed): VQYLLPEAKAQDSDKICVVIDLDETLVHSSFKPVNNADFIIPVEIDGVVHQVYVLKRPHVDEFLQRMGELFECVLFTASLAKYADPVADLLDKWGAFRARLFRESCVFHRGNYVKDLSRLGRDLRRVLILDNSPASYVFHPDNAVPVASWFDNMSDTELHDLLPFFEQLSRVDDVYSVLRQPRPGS
# Chain of Tumor necrosis factor receptor superfamily member 10B (Homo sapiens) (O14763 whole entry, looked up): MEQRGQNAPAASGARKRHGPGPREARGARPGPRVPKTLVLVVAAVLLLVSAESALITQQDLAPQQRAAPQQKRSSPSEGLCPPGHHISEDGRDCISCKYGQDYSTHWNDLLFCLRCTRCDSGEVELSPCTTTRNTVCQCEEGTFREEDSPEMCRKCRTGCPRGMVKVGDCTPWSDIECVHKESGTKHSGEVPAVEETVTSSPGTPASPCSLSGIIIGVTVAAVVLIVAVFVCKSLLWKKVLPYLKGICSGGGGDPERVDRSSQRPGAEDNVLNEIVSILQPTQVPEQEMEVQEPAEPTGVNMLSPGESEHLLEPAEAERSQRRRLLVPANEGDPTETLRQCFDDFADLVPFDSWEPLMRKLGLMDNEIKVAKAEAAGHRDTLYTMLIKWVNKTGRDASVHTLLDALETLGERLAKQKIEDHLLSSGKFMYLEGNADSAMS
compound,measurement,setting,value
Cc1ccc(Cc2nnc(SCC(=O)Nc3ccc(C)cc3C)[nH]c2=O)cc1,thermal shift relative to vanadate control,[1],4.55% (inactive)
Cc1cc(NC(=O)c2cncc(Br)c2)ccc1NC(=O)c1cc2ccccc2o1,inhibition,[2],28.6% (active)
same,activity,[3],58.9%
same,activity,[4],13.3%
same,"activity, % sensitization",[5],7.53%
same,"activity, % sensitization",[6],53.9%
same,"activity, % sensitization",[7],12.3%
same,"activity, % sensitization",[8],28.1%
Cc1ccc(NC(=O)c2cc(-c3ccc(C)o3)nc3ccccc23)nc1,thermal shift relative to vanadate control,[1],5.81% (active)
O=c1[nH]n(-c2ccc([N+](=O)[O-])cc2)c(=O)c2ccccc12,thermal shift relative to vanadate control,[1],2.78% (inactive)
COC(=O)c1c(NC(=O)c2ccc(OC(C)C)cc2)sc2c1CC(C)(C)NC2(C)C,inhibition,[2],23.6% (active)
same,activity,[3],43.5%
same,activity,[4],31.2%
O=C(COc1ccc(-n2cnnn2)cc1)Nc1ccccc1Cl,thermal shift relative to vanadate control,[1],-5.03% (inactive)
CS(=O)(=O)C1=NN2C(=N)/C(=C\c3ccc(OCCOc4ccccc4)cc3)C(=O)N=C2S1,thermal shift relative to vanadate control,[1],280% (active)
CCCc1nc(-c2cc3cc(C)ccc3[nH]c2=O)no1,thermal shift relative to vanadate control,[1],-30.4% (inactive)
Cn1c(=NC(=O)CCl)sc2ccccc21,inhibition,[2],28.7% (active)
same,activity,[3],99.5%
same,activity,[4],98.7%
Cc1ccc(/C=C/C(=O)Nc2ccc([N+](=O)[O-])c(NC(=O)/C=C/c3ccc(C)o3)c2)o1,thermal shift relative to vanadate control,[1],11% (active)
O=C1NN(c2ccccc2)C(=O)/C1=C/c1ccc(-c2cccc(C(=O)O)c2)o1,thermal shift relative to vanadate control,[1],14.3% (active)
COc1ccc(Cc2nnc(NC(=O)Cc3cccs3)s2)cc1,thermal shift relative to vanadate control,[1],9.39% (active)
O=C(Cn1cc(/C=N/NC(=O)c2cccc(C(F)(F)F)c2)c2ccccc21)Nc1ccc(F)cc1,thermal shift relative to vanadate control,[1],10.6% (active)
Cc1nnc(SCC(=O)Nc2ccc(S(=O)(=O)Nc3ccc(Cl)nn3)cc2)s1,thermal shift relative to vanadate control,[1],3.43% (inactive)
N#Cc1ccccc1CN1C(=O)S/C(=C/c2cccn2-c2cccc(C(=O)O)c2)C1=O,thermal shift relative to vanadate control,[1],1.96% (inactive)
COCCCn1c(Cc2csc(Nc3cccc(Cl)c3)n2)nnc1SCC(=O)OC1CCCCC1,thermal shift relative to vanadate control,[1],-0.65% (inactive)
O=C(NNC(=O)c1ccc2ccccc2c1)c1ccc(Cl)cc1,thermal shift relative to vanadate control,[1],-19.4% (inactive)
Cc1cc(/C=C2\SC(=O)N(C)C2=O)c(C)n1-c1cccc(C(=O)O)c1,thermal shift relative to vanadate control,[1],1.65% (inactive)
Cc1ccc(CCCOC(=O)C[N+]2(C)CCCC2)cc1,thermal shift relative to vanadate control,[1],-9.83% (inactive)
COc1cccc2cc(-c3cc(=O)oc4cc(C)c(O)cc34)oc12,thermal shift relative to vanadate control,[1],-12.5% (inactive)
O=C(COC(=O)c1ccc(F)cc1F)Nc1ncccn1,thermal shift relative to vanadate control,[1],1.27% (inactive)
O=C(CCS(=O)(=O)c1ccc(Br)cc1)NCCc1ccc(Cl)cc1,thermal shift relative to vanadate control,[1],1.56% (inactive)
CCCCCCc1cc2cc(S(=O)(=O)c3ccc(F)c(Cl)c3)c(=O)oc2cc1O,inhibition,[2],27.6% (active)
same,activity,[3],55.4%
same,activity,[4],40%
same,"activity, % sensitization",[5],-8.78%
same,"activity, % sensitization",[6],-2.26%
same,"activity, % sensitization",[7],-6.43%
same,"activity, % sensitization",[8],-24.8%
Cc1ccc(C(=O)NNC(=O)c2cc3cc4ccccc4nc3s2)cc1,thermal shift relative to vanadate control,[1],-10.9% (inactive)
COc1ccc(NC(=O)CN(C)C(=O)/C=C/c2cn(Cc3ccccc3)nc2-c2cccnc2)cc1,thermal shift relative to vanadate control,[1],-16.5% (inactive)
Cc1ccc(NC(=O)COc2ccc(/C=N\NC(=O)c3cccnc3)cc2)cc1C,thermal shift relative to vanadate control,[1],-4.33% (inactive)
CCCCCN1CC(O)=C(c2nc(-c3ccc(Cl)cc3)cs2)C1=N,thermal shift relative to vanadate control,[1],-7.73% (inactive)
O=C(Nc1cccc(F)c1)c1cc(-c2ccco2)nc2ccccc12,thermal shift relative to vanadate control,[1],-0.45% (inactive)
